Our source for the inhibition, activity and activation values is PubChem BioAssay.

This is one part of the list. The source made the active and inactive calls. Cut-off read from the data, not from the text of the source, unless noted: active = activation above about 33%; inactive = the rest.

Experiment [1] can be described thus: lowers stimulated NF-kB luciferase signal in Jurkat – cell-based, luminescence, single concentration, T-cell NF-kB inhibitor project, confirmation (AID 435020;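 active = inhibition reaching about 45% at 4 µM in either replicate, limit read from the data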;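 note: plate controls were PMA/ionomycin stimulated DMSO wells for no effect and unstimulated DMSO wells for full effect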). As to conditions: PMA/ionomycin-induced, 16 h, at 4 µM, stronger effect = higher value.
The target in experiment [2] is Sentrin-specific protease 8 (Homo sapiens) (UniProt Q96LD8). Nature of the experiment: human SENP8 peptidase blockers, hit retest – biochemical, luminescence, single concentration, confirmation (AID 488912;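 active = mean inhibition across replicates above about 50%, limit read from the data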). As to conditions: Recombinant SENP8, Z-RLRGG-aminoluciferin luminescence, 60 min; at 12.5 µM; stronger effect = higher value.
Sequence of Sentrin-specific protease 8 (Homo sapiens) (Q96LD8 whole entry, looked up, the tested form may be a part): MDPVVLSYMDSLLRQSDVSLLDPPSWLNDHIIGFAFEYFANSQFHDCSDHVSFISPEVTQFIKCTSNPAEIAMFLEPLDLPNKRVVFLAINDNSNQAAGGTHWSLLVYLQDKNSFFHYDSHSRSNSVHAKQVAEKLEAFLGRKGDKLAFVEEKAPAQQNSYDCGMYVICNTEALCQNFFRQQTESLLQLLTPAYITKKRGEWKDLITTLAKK
Experiment [3] deals with Sentrin-specific protease 6 (Homo sapiens) (UniProt Q9GZR1). Nature of the experiment: inhibition of human SENP6 catalytic domain – biochemical, luminescence, single concentration, confirmation (AID 488915;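 active = mean inhibition above about 50% in the one-dose retest, limit read from the data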). As to conditions: recombinant SENP6, Z-RLRGG-aminoluciferin luminescence; at 12.5 µM; stronger effect = higher value.
Sequence of Sentrin-specific protease 6 (Homo sapiens) (Q9GZR1 628-1112 limits assumed): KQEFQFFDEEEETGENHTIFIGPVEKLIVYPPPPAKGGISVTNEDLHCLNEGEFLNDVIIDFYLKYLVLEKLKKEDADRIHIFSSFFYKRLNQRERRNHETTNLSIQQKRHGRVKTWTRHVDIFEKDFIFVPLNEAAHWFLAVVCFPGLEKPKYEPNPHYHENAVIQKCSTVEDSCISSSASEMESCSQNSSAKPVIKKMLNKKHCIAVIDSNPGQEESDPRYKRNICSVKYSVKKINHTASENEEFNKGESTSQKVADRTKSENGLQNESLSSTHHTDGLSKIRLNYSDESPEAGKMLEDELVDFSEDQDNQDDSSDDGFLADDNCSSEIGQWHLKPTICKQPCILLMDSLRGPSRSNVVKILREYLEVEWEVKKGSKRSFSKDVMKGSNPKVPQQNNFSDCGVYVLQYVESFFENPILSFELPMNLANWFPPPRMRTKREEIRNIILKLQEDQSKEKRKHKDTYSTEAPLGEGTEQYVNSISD
The target in experiment [4] is Sentrin-specific protease 7 (Homo sapiens) (UniProt Q9BQF6). The experiment in a line: human SENP7 peptidase blockers, hit retest – biochemical, luminescence, single concentration, confirmation (AID 488917;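 active = mean inhibition above about 50% in the one-dose retest, limit read from the data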). As to conditions: recombinant SENP7, Z-RLRGG-aminoluciferin luminescence, 40 min; at 12.5 µM; stronger effect = higher value.
Sequence of Sentrin-specific protease 7 (Homo sapiens) (Q9BQF6 706-1050 limits assumed): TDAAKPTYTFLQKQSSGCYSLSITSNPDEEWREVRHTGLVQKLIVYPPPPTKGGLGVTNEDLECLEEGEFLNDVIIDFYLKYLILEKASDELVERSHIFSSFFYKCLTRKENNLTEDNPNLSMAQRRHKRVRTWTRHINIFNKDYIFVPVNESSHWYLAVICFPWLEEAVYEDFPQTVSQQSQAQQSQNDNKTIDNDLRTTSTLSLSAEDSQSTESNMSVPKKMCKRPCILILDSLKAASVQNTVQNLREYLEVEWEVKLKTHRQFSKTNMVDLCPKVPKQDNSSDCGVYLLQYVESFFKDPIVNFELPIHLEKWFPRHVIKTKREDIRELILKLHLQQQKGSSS
The target of experiment [5] is Caspase-3 (Homo sapiens) (UniProt P42574). The experiment in a line: human caspase-3 activity blockade, out-of-family – biochemical, single concentration, selectivity assay for SENP inhibitor project, confirmation (AID 488918;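 active = mean inhibition above about 50%, limit read from the data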;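 note: plate controls were enzyme with DMSO for no effect and wells without caspase-3 for full effect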). As to conditions: purified caspase-3, Z-DEVD-aminoluciferin luminescence, 60 min; at 12.5 µM; stronger effect = higher value.
Sequence of Caspase-3 (Homo sapiens) (P42574 28-227 limits assumed): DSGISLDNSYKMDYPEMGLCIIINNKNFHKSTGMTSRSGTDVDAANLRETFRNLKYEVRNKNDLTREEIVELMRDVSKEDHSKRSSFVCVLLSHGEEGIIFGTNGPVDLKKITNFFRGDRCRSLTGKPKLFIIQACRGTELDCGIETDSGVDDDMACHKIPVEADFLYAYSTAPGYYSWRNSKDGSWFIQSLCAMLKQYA
Experiment [6] can be described thus: Ultra-Glo luciferase signal interference – biochemical, single concentration, SENP8 reaction pre-completed, artefact control for SENP inhibitor project, confirmation (AID 488919;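 active = mean inhibition above about 50% when retested at one dose, limit read from the data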;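 note: plate controls were DMSO wells with completed reaction for no effect and substrate without enzyme for full effect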). As to conditions: Pre-incubated SENP8/Z-RLRGG-aminoluciferin, luciferase luminescence interference; at 12.5 µM; stronger effect = higher value.
For experiment [7], the target named is Tumor necrosis factor receptor superfamily member 10B (Homo sapiens) (UniProt O14763). The experiment in a line: viability loss of caspase-8 NB7 cells with TRAIL – with/without TRAIL, luminescence panel, confirmation (AID 651596; in the data active = activity above about 50%). As to conditions: NB7 neuroblastoma + caspase-8, TRAIL sensitization, NB7 Caspase-8, with TRAIL, mean of runs, at 10 µM, stronger effect = higher value.
Sequence of Tumor necrosis factor receptor superfamily member 10B (Homo sapiens) (O14763 whole entry, looked up): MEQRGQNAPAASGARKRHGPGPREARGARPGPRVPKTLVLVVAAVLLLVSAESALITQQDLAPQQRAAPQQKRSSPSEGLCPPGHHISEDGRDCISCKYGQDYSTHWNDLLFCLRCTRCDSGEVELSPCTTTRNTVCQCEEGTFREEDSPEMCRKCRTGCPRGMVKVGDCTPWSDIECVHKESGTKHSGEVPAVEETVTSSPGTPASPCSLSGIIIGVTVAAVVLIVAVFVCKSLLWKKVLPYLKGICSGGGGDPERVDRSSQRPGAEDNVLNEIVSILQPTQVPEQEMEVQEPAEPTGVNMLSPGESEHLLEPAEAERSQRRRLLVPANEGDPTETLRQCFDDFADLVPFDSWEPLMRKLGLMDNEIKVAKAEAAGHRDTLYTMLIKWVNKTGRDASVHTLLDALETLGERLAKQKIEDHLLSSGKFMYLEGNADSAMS

Assay in experiment [8]: as above
As to conditions: NB7 neuroblastoma + caspase-8, without TRAIL, NB7 Caspase-8, without TRAIL, mean of runs, at 10 µM.

Experiment [9] in a line: PERK-eIF2a-CHOP pathway stimulators, retested – cell-based, CHO-CHOP luciferase reporter, single concentration, confirmation (AID 463112).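 Note: 0% = DMSO wells and 100% = tunicamycin 10 µg/mL wells.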 As to conditions: CHO-CHOP cells, CHOP-luciferase reporter luminescence; at 10 µM; stronger effect = higher value; percent of tunicamycin response, DMSO as zero. For orientation: A reporter such as luciferase makes a cellular process visible.
The target in experiment [10] is Protein Mdm4 (Homo sapiens) + E3 ubiquitin-protein ligase Mdm2 (Homo sapiens) (UniProt O15151+Q00987). The experiment in a line: human Mdm2/MdmX binding disruption – cell-based, luminescence, single concentration, set 2, confirmation (AID 504601;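 active = mean inhibition of the luminescence signal across two replicates at or above 26 percent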). As to conditions: SaOS-2 split-luciferase Mdm2/MdmX complementation, at 8 µM, stronger effect = higher value.
Sequence of Protein Mdm4 (Homo sapiens) + E3 ubiquitin-protein ligase Mdm2 (Homo sapiens) (O15151 whole entry, looked up): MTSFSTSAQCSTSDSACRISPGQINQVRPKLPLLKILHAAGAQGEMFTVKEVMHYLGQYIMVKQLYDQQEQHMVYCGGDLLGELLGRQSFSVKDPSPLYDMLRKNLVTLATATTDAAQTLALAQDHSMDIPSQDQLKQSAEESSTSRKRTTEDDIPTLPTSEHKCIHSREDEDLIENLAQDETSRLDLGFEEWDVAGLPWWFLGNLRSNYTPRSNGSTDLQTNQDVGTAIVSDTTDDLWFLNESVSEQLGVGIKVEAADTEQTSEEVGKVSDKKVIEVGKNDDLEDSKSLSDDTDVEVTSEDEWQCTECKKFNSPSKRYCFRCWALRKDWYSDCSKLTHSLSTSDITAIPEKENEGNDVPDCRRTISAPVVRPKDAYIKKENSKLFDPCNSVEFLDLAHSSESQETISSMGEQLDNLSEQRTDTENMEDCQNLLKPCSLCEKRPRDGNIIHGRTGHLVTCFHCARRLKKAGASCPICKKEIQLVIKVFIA
Sequence of Protein Mdm4 (Homo sapiens) + E3 ubiquitin-protein ligase Mdm2 (Homo sapiens) (Q00987 whole entry, looked up): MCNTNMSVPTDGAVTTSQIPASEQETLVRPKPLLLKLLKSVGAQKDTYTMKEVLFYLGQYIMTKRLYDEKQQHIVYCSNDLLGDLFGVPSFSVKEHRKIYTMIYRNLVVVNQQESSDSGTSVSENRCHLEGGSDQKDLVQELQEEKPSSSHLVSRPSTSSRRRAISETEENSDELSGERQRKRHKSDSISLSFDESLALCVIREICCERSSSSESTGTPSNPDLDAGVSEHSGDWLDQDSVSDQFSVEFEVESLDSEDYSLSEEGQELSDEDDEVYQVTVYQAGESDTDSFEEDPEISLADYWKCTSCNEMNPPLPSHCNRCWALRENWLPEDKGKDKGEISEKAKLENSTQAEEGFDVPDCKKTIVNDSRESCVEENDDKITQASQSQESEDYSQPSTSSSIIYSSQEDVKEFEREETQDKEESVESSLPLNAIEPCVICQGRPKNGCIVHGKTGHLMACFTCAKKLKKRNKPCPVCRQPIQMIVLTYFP
Experiment [11] in a line: NF-kB reporter suppression in CF airway cells – cell-based, GFP fluorescence, single concentration, confirmation (AID 602472; in the data active = inhibition above about 40%;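 note: stimulus PAF is a Pseudomonas aeruginosa filtrate and not platelet activating factor; plate controls were DMSO wells with stimulus for no effect and unstimulated DMSO wells for full effect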). As to conditions: KKLEB CF airway cells, PAF-induced NF-kB-GFP fluorescence, overnight; at 5 µM; stronger effect = higher value.
Experiment [12] in a line: HIF-2a driven luciferase blockers, single dose – luminescence, 786-0 RCC cells, confirmation (AID 651580;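 active = mean inhibition across four replicates of at least 40 percent at the single tested concentration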). As to conditions: HIF-2a luciferase reporter luminescence, overnight, at 18.8 µM, stronger effect = higher value.
The nature of experiment [13]: HIF-1a luciferase reporter signal reduction – MiaPaCa-2 cells, single concentration, counter-screen for HIF-2a inhibitor project, confirmation (AID 651589;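 active = mean inhibition of the reporter signal across four replicates at the single tested dose of 50% or more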). As to conditions: MiaPaCa-2 HIF-1a luciferase reporter, desferoxamine, overnight; at 18.8 µM; stronger effect = higher value.
Experiment [14] in a line: NFkB reporter suppression in cystic fibrosis bronchial cells – cell-based, uHTS hits, panel, cytotoxicity readout, dose response (AID 624344). As to conditions: CF bronchial epithelial cells, PAF-induced NFkB reporter inhibition, with PAF, run 1; at 79 µM (top of the series) unless noted.
Assay in experiment [15]: as above
As to conditions: CF bronchial epithelial cells, PAF-induced NFkB reporter inhibition, with PAF, run 2; at 79 µM (top of the series) unless noted.

Experiment [16] can be described thus: Brca1-Bard1 BiLC signal decrease – luminescence, single concentration, counter-screen for Mdm2/MdmX interaction inhibitor project, confirmation (AID 504668; call rule not given here). As to conditions: Brca1/Bard1 bimolecular luciferase complementation counterscreen, at 8 µM, stronger effect = higher value. In general terms: Counterscreens check selectivity or assay interference.
Experiment [17] in a line: inhibition of PEG-3 promoter luciferase signal – cell-based, HeLa, luciferase reporter, single concentration, confirmation (AID 602417;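 active = at 20 µM dose, 40% or more inhibition averaged across four replicates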). As to conditions: HeLa PEG-Prom luciferase reporter, luminescence, overnight; at 20 µM; stronger effect = higher value.
Experiment [18] deals with PEG-3 (UniProt Q6IN02). Nature of the experiment: inhibition of PEG-3 promoter-driven reporter – cell-based, HeLa, luciferase, CREF/GAPDH counter-screen panel, dose response (AID 624167). As to conditions: CREF/GAPDH counter-screens; HeLa PEG-Prom luciferase reporter, overnight, run 1, dose range 1, at 100 µM (top of the series) unless noted.
Sequence of PEG-3 (Q6IN02 whole entry, looked up): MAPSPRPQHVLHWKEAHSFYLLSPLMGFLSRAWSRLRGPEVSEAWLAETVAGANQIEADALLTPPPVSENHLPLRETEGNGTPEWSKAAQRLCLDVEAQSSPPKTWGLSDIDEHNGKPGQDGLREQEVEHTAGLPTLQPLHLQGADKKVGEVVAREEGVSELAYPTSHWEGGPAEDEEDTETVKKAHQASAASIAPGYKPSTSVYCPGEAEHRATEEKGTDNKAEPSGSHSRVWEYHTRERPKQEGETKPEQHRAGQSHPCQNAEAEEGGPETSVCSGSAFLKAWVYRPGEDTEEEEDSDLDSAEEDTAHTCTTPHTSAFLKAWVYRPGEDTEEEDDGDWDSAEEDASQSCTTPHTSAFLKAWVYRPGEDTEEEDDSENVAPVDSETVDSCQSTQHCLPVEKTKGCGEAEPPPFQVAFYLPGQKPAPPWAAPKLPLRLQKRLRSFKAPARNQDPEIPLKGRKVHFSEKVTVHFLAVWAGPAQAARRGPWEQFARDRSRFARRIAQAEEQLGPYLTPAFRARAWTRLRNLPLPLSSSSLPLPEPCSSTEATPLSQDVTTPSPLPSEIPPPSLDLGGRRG
Experiment [19] concerns the target PEG-3 (UniProt Q6IN02). The experiment is described as above. As to conditions: CREF/GAPDH counter-screens; HeLa PEG-Prom luciferase reporter, overnight, run 2, dose range 1, at 100 µM (top of the series) unless noted.
The test system of experiment [20] is Rat fibroblasts (CREF). Described as above. As to conditions: CREF/GAPDH counter-screens; run 1, dose range 1, at 100 µM (top of the series).
In experiment [21] the test system is Rat fibroblasts (CREF). The experiment is described as above. As to conditions: CREF/GAPDH counter-screens; run 2, dose range 1, at 100 µM (top of the series).

As to `Cc1cccc(/C(N)=N/OC(=O)c2ccccc2Cl)c1`, the inhibition in [1] is -97.8% (inactive); in experiment [2] it was 97.7% (active); in [3] it was 98.9% (active); in experiment [4], 102% (active); in experiment [5], 97.2% (active); in experiment [6], 96.8% (active). Besides, the activity in [7] amounted to 77.6%; in experiment [8], 84.8%.

In the case of `Cc1ccc(Oc2nc(-c3ccccn3)nc3ccccc23)cc1`, the activation in [9] was 1.5% (inactive).

In the case of `Nc1ccccc1SC(C[N+](=O)[O-])c1ccccc1` (stereo unspecified), the activation in [9] was -9.65% (inactive).

`CC1CC2=C(CC1/C=N/NC(N)=S)C(C)(C)CCC2` (stereo unspecified): in experiment [9], the activation is 29.4% (inactive).

Consider `COc1ccc(C(=O)NCC(=O)N/N=C/c2ccc([N+](=O)[O-])o2)cc1OC`, for which, in experiment [9], the activation was 35.6% (active).

On to `CCCOC1CCCN(Cc2cn(C)nc2-c2ccccc2F)C1` (stereo unspecified), for which the activation in experiment [9] is -0.8% (inactive).

`O=C(CN1CCN(S(=O)(=O)c2cc(Cl)ccc2Cl)CC1)c1ccc(O)c(O)c1`: the activation in experiment [9] was 21.2% (inactive).

`COc1cc(/C=C2/C(=O)ON=C2C)ccc1OCc1ccccc1F`: the activation in experiment [9] was 3.58% (inactive).

`O=C(NCCc1ccc(Cl)cc1)c1cccc(N2CCCC2=O)c1`: the activation in experiment [9] is 1.95% (inactive).

Turning to `CCc1ccc2c(c1)C1(NN=C(c3ccccc3)S1)C(=O)N2` (stereo unspecified), the activation in [9] was 98.4% (active).

With `COc1ccc2c(c1OC)C(=O)OC2Nc1nc(-c2ccccc2)cs1` (stereo unspecified), the activation in [9] is 29.9% (inactive). The inhibition in experiment [10] was 103% (active); in experiment [11] it was 106% (active); in experiment [12] it was 26% (inactive); in experiment [13], 105% (active); in [14], 109%; in [15], 103%.

With `COc1cccc2sc(Nc3nc(C)c(C(C)=O)s3)nc12`, in experiment [9], the activation is 58.5% (active). For the same molecule, the inhibition in experiment [2] was 51.3% (active); in experiment [3] it was 47.9% (inactive); in experiment [4], 83.9% (active); in experiment [5], 56.6% (active); in experiment [6], 72.3% (active).

Consider `COC(=O)c1ccc(C(=O)Nc2cc(Cl)ccc2Cl)cc1NC(=O)c1ccccc1C`, for which the activation in experiment [9] was 10.6% (inactive).

For `CN(C)CCCn1c(SCc2ccc(Cl)cc2)nnc1-c1ccncc1`, the activation in experiment [9] is -0.025% (inactive).

Regarding `Cc1ccc(-c2nnc(-c3ccc(NC(=O)c4cccs4)cc3)o2)cc1`, in [9], the activation is 134% (active).

With `OCCNc1nc(Nc2ccc(Cl)c(Cl)c2)nc2ccccc12`, the activation in [9] is 41% (active). Also, the inhibition in experiment [16] was 24.3% (active); in [11], 81.5% (active); in experiment [14], 110%; in [15], 105%.

`Oc1c(CN2CCN(c3ccc(F)cc3)CC2)cc(Cl)c2cccnc12`: the activation in experiment [9] is 196% (active). In experiment [16], the inhibition was 25.7% (active).

On to `C=CS(=O)c1sc(Cl)c(N2CCOCC2)c1[N+](=O)[O-]` (stereo unspecified), for which, in experiment [9], the activation was -10.6% (inactive).

Take `CS(=O)(=O)N(Cc1ccccc1)c1ccc(C(=O)NN=C2CCCCCC2)cc1`: in [9], the activation was -1.8% (inactive).

Consider `CCOC(=O)c1cnc(Nc2nc3ccccc3o2)nc1CSC(=S)N1CCCCC1`, for which, in experiment [9], the activation was 92.7% (active).

Turning to `COc1ccccc1/C=N\Nc1cc(C)nc(-n2nc(C)cc2C)n1`, the activation in [9] is 38% (active).

In the case of `CSc1nc(-c2ccccc2)nc(C(Cl)Cl)n1`, in [9], the activation was 28.5% (inactive). Further, the inhibition in experiment [10] was 97.7% (active); in experiment [12], 59.7% (active); in experiment [13], 105% (active).

For `COc1ccc(-c2cc(C(F)(F)F)nc(S(C)(=O)=O)n2)cc1OC`, the activation in experiment [9] was 210% (active). Moreover, the inhibition in experiment [16] was 24.3% (active).

For `Cc1cccc(CS(=O)(=O)c2ncc(Cl)c(C(=O)Nc3ccc(F)cc3)n2)c1`, the activation in experiment [9] was 88.1% (active). For the same molecule, the inhibition in experiment [10] was 103% (active); in experiment [17], 95.7% (active); in experiment [11] it was 44% (active); in [12], 99.3% (active); in experiment [13], 86.8% (active); in experiment [18], 99.1%. In addition, the inhibition in [19] stood at 98.3%; in experiment [20], 100%; in experiment [21], 96.3%.

`CC(C)(C)C(=O)OCc1nc(-c2ccc(O)c(O)c2)cs1`: the activation in experiment [9] is 144% (active).

As for `COCCNc1nc(-n2nc(C)cc2C)nc2sc3c(c12)CCCC3`, the activation in experiment [9] was 8.5% (inactive).

Turning to `Cc1cccc(C)c1NC(=O)C(Cl)C(=O)c1ccccc1` (stereo unspecified), the activation in [9] is 85.6% (active).

Consider `CC(C)(C)Nc1nc(-c2ccccn2)nc2ccccc12`, for which the activation in experiment [9] was 20.4% (inactive). The inhibition in experiment [16] is 23.3% (active).

Regarding `Nc1nc(CC(=O)CSc2ccc(Cl)cc2)nc(Nc2ccc(F)cc2)n1`, the activation in experiment [9] is 40% (active). Further, the inhibition in experiment [16] was 29.2% (active).

With `COc1ccc(C(C[N+](=O)[O-])n2nc(C)cc2C)cc1` (stereo unspecified), in [9], the activation is 60% (active).

For the molecule `CSc1nnc(NC(=O)c2nc(S(=O)(=O)Cc3ccc(C)cc3)ncc2Cl)s1`, the activation in [9] is 87% (active). Moreover, the inhibition in experiment [10] is 100% (active). For the same molecule, the activity in experiment [7] is 74.5%; in experiment [8] it was 82.2%.

In the case of `Cc1cc(C(=O)CCl)c(C)n1CC1COc2ccccc2O1` (stereo unspecified), in [9], the activation is 60.3% (active).

For the molecule `CCOC(=O)c1sc(NC(=O)CCN2CCOCC2)c(C(=O)OCC)c1C`, the activation in experiment [9] is -1.25% (inactive).

Consider `O=C(CSc1cccc2cccnc12)N/N=C/c1cccnc1`, for which the activation in experiment [9] is 265% (active).

In the case of `COc1ccccc1N=Cc1c(O)c2ccccc2oc1=O`, in [9], the activation is 124% (active). Moreover, the inhibition in experiment [2] is 43.2% (inactive); in experiment [3], 53.7% (active); in [4], 49.6% (inactive); in experiment [5], 19.3% (inactive); in experiment [6], 27.7% (inactive).

For orientation: inhibition means the relative decrease from the control value, in per cent.
